This note sets out measurements from PubChem BioAssay (NCI).

Several values for one entry are separate records, joined by “and”; a condition that tells them apart may be missing. Equal entries are not always repeated. About 83,000 compounds went through this panel and 20% of them were active in at least one assay; those are over-represented in the sample as a whole.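 Note: values are percent growth. 100 is the growth of untreated cells, values between 100 and 0 indicate rising inhibition; between -100 and 0 indicates cell death.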 Activity calls are given as the source filed them. The calls were made as follows: active = growth percent below 10; inactive = the rest.

Holding throughout (assay): NCI-60 one-dose screen, 48 h (100 = growth as untreated, 0 = no growth, -100 = all killed)
The subject of one assay is SR leukemia. To be noted: 10 µM unless noted.
The test system of another assay is RPMI-8226 leukemia. The note with it: 10 µM.
The subject of the next assay is OVCAR-8 ovarian. The note with it: 10 µM.
For the next assay, the system named is OVCAR-5 ovarian. To be noted: 10 µM.
Another assay concerns OVCAR-4 ovarian. To be noted: 10 µM.
A further assay deals with SK-OV-3 ovarian. To be noted: 10 µM.
The subject of the next assay is IGROV1 ovarian. To be noted: 10 µM.
The next assay has as its system OVCAR-3 ovarian. The note with it: 10 µM.
The next assay has as its system HS 578T breast. To be noted: 10 µM.
The subject of another assay is NCI/ADR-RES ovarian. The note with it: 10 µM.

As for `Nc1nc(=S)c2ncn(C3OC(CO)C(O)C3O)c2[nH]1` (stereo not drawn), the growth is 119% (inactive) in the assay on SR leukemia; 103% (inactive) and 0.898% (active) in the assay with RPMI-8226 leukemia; 100% (inactive) and 13.1% (inactive) with OVCAR-8 ovarian; 101% (inactive) and 45.2% (inactive) in the assay on OVCAR-5 ovarian; 103% (inactive) and 29.3% (inactive) in the assay with OVCAR-4 ovarian; 118% (inactive) in the assay with SK-OV-3 ovarian. The growth with IGROV1 ovarian was 108% (inactive); in the assay with OVCAR-3 ovarian it was 112% (inactive) and 8.33% (active); in the assay on HS 578T breast, 163% (inactive) and 50.6% (inactive); in the assay with NCI/ADR-RES ovarian, 106% (inactive) and 29.9% (inactive).

On to `COc1ccc(CC(=O)c2ccc(O)cc2O)cc1`, for which the growth in the assay on OVCAR-8 ovarian was 92.8% (inactive); with OVCAR-5 ovarian, 105% (inactive); with OVCAR-4 ovarian, 99.2% (inactive); in the assay on SK-OV-3 ovarian, 163% (inactive); in the assay with IGROV1 ovarian, 122% (inactive); with OVCAR-3 ovarian it was 130% (inactive). Moreover, the growth in the assay with HS 578T breast was 108% (inactive); in the assay with NCI/ADR-RES ovarian, 105% (inactive).

Regarding `CN1CCN(CCCN2c3ccccc3Sc3ccc(C(F)(F)F)cc32)CC1`, the growth with SR leukemia is 14.2% (inactive); in the assay with RPMI-8226 leukemia it was -7.1% (active); with OVCAR-8 ovarian, 78.2% (inactive); with OVCAR-4 ovarian it was 71.2% (inactive); in the assay on SK-OV-3 ovarian, 92.4% (inactive); in the assay on IGROV1 ovarian it was 40.7% (inactive). Moreover, the growth in the assay with OVCAR-3 ovarian is 92% (inactive); in the assay on HS 578T breast it was 60.4% (inactive); in the assay on NCI/ADR-RES ovarian, 70.8% (inactive).

With `COC1OCC(O)C(O)C1O` (stereo not drawn), the growth was 109% (inactive) in the assay on RPMI-8226 leukemia; 104% (inactive) in the assay on OVCAR-8 ovarian; 110% (inactive) with OVCAR-5 ovarian; 101% (inactive) in the assay on OVCAR-4 ovarian; 111% (inactive) in the assay with SK-OV-3 ovarian; 106% (inactive) in the assay on OVCAR-3 ovarian. In addition, the growth was 98.9% (inactive) in the assay on HS 578T breast and 110% (inactive) in the assay with NCI/ADR-RES ovarian.

For `O=C(/C=C/c1ccccn1)c1ccccc1`, the growth was -15.7% (active) in the assay with SR leukemia; 25.4% (inactive) in the assay on RPMI-8226 leukemia; 28.9% (inactive) in the assay on OVCAR-8 ovarian; 81% (inactive) in the assay on OVCAR-5 ovarian; 47.2% (inactive) with OVCAR-4 ovarian; 108% (inactive) with SK-OV-3 ovarian. The growth in the assay on IGROV1 ovarian was 46.1% (inactive); in the assay on OVCAR-3 ovarian it was 17.3% (inactive); in the assay on NCI/ADR-RES ovarian, 35% (inactive).

As to `CCN1/C(=C/C=C/C=C/c2sc3ccccc3[n+]2CC)Sc2ccccc21`, the growth in the assay on RPMI-8226 leukemia is -21.4% (active); in the assay on OVCAR-8 ovarian, -65.6% (active); in the assay with OVCAR-5 ovarian, 7.61% (active); in the assay on OVCAR-4 ovarian, -42% (active); in the assay on SK-OV-3 ovarian, -73.1% (active); in the assay with IGROV1 ovarian it was -62.9% (active). The results for the growth in the assay on OVCAR-3 ovarian, in the assay with HS 578T breast and with NCI/ADR-RES ovarian were -64.1% (active), 26.2% (inactive) and 55.9% (inactive), respectively.

`COc1c(O)cc2oc3cc(O)c(CC=C(C)C)c(O)c3c(=O)c2c1CC=C(C)C`: the growth in the assay with SR leukemia is 7.13% (active); in the assay on RPMI-8226 leukemia it was 49.9% (inactive); in the assay on OVCAR-8 ovarian, 54.7% (inactive); with OVCAR-4 ovarian, 82.2% (inactive); in the assay with SK-OV-3 ovarian, 89% (inactive); in the assay on IGROV1 ovarian, 75% (inactive). Further, the results for the growth in the assay on OVCAR-3 ovarian, with HS 578T breast and in the assay with NCI/ADR-RES ovarian were 46.1% (inactive), 73.3% (inactive) and 38.6% (inactive), respectively.

Turning to `NC(=O)SCC(=O)NNc1ccccc1`, the growth in the assay on SR leukemia is 111% (inactive); in the assay on RPMI-8226 leukemia it was 105% (inactive); in the assay on OVCAR-8 ovarian it was 93.8% (inactive); in the assay on OVCAR-4 ovarian it was 104% (inactive); in the assay with SK-OV-3 ovarian, 100% (inactive); in the assay with IGROV1 ovarian, 103% (inactive). For the same compound, the growth in the assay on OVCAR-3 ovarian is 107% (inactive); with HS 578T breast, 100% (inactive); in the assay on NCI/ADR-RES ovarian, 95.5% (inactive).

For the compound `N=S(c1ccccc1[N+](=O)[O-])c1ccccc1[N+](=O)[O-]`, the growth in the assay with RPMI-8226 leukemia was 72.8% (inactive); with OVCAR-8 ovarian, 96.8% (inactive); in the assay on OVCAR-5 ovarian it was 69.6% (inactive); with OVCAR-4 ovarian, 38.4% (inactive); with SK-OV-3 ovarian it was 87.2% (inactive); with IGROV1 ovarian, 53.9% (inactive). Also, the values for the growth in the assay with OVCAR-3 ovarian, in the assay with HS 578T breast and with NCI/ADR-RES ovarian were -58.8% (active), 96.7% (inactive) and 90.4% (inactive), respectively.

For the compound `COc1cccc2c1C(=O)c1c(O)c3c(c(O)c1C2=O)C[C@@](O)(C(C)=O)C[C@@H]3OC1CC(N)C(O)C(C)O1` (stereo partly drawn), the growth with SR leukemia is -25.4% (active); in the assay with RPMI-8226 leukemia, -23.9% (active); in the assay on OVCAR-5 ovarian it was -12.3% (active); in the assay on OVCAR-4 ovarian, -3.17% (active); in the assay with SK-OV-3 ovarian it was 5.5% (active); with IGROV1 ovarian, -29% (active). In addition, the results for the growth with OVCAR-3 ovarian, in the assay with HS 578T breast and with NCI/ADR-RES ovarian were -1.56% (active), -69% (active) and 23.9% (inactive), respectively.

In the case of `O=C1C=CC(=CC=C2C=CN(CCCCCCCCCCCO)C=C2)C=C1`, the growth with RPMI-8226 leukemia was 11.9% (inactive); in the assay on OVCAR-8 ovarian, 22.7% (inactive); in the assay on OVCAR-5 ovarian, 55.4% (inactive); with OVCAR-4 ovarian it was 35.4% (inactive); with SK-OV-3 ovarian, 45.4% (inactive); in the assay on IGROV1 ovarian, 41.2% (inactive). Besides, the results for the growth in the assay on OVCAR-3 ovarian, in the assay with HS 578T breast and in the assay on NCI/ADR-RES ovarian were 30.2% (inactive), 35.6% (inactive) and 104% (inactive), respectively.

Regarding `CC(=O)OCC(OC(C)=O)C(OC(C)=O)C(OC(C)=O)C(OC(C)=O)C(/C=N/Nc1ccccc1)=N/Nc1ccccc1` (stereo not drawn), the growth with SR leukemia was 2.05% (active); with RPMI-8226 leukemia it was 60.6% (inactive); in the assay with OVCAR-8 ovarian it was 63.8% (inactive); with OVCAR-5 ovarian, 96.4% (inactive); in the assay with OVCAR-4 ovarian, 82.6% (inactive); in the assay on SK-OV-3 ovarian, 85.5% (inactive). Further, the growth with IGROV1 ovarian is 60.1% (inactive); in the assay with OVCAR-3 ovarian, 71.8% (inactive); in the assay on HS 578T breast it was 73% (inactive); in the assay with NCI/ADR-RES ovarian it was 72.4% (inactive).

Regarding `CN(C)C(=S)SC(=S)N(C)C`, the growth was 42.6% (inactive) and 52.1% (inactive) with SR leukemia; 62.7% (inactive) in the assay on RPMI-8226 leukemia; 107% (inactive) and 96.6% (inactive) in the assay on OVCAR-8 ovarian; 106% (inactive) and 108% (inactive) in the assay on OVCAR-5 ovarian; 72.9% (inactive) and 32.9% (inactive) with OVCAR-4 ovarian; 115% (inactive) and 110% (inactive) with SK-OV-3 ovarian. Also, the growth is 96.2% (inactive) and 94.3% (inactive) in the assay with IGROV1 ovarian; 98.8% (inactive) and 96.2% (inactive) with OVCAR-3 ovarian; 106% (inactive) and 102% (inactive) with HS 578T breast; 104% (inactive) and 101% (inactive) in the assay with NCI/ADR-RES ovarian.
